Assay outcomes: PubChem, National Center for Advancing Translational Sciences (NCATS)
Only some compounds are listed: those with a hit (about 8.1% of all), similar ones and a draw of the others.
KB-3-1 tox = qHTS assay for MDR1-selective chemotherapeutics: Primary screen using the parental adenocarcinoma cell KB-3-1; KB-3-1 viability, CellTiter-Glo ATP luminescence, 72 h; Potency, µM (highest dose often 46.1 µM), most hits filed as cytotoxic; actives 1.4% (n = 400,000); further: nearly all actives have a fitted effect of over 60% in size
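Cytotoxicity measured as CellTiter-Glo luminescence after 72 h at 37 C. Compound titrations were pinned onto drug-naive KB-3-1 parental adenocarcinoma cells grown in DMEM with 10% FBS, and normalized data fitted to concentration-response curves.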
KB-V1 cytotox = qHTS assay for MDR1-selective chemotherapeutics: Primary screen using the drug-selected MDR subline cells KB-V1 | actives 3.4% (n = 400,000) | AID 1347076, 2019 | Potency, µM (top dose mostly 46.1 µM), actives largely listed as cytotoxic | KB-V1 MDR cells viability, CellTiter-Glo, 72 h; further: nearly all actives have a fitted effect of over 60% in size
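Compound-treated KB-V1 multidrug-resistant cells, 72 h, 37 degrees C; viability by CellTiter-Glo. Fitted qHTS curves give the values.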
MCF10A rereplic = A quantitative high throughput screen for small molecules that induce DNA re-replication in MCF 10a normal breast cells; MCF 10A DNA re-replication, Hoechst nuclear intensity, 48 h; actives 2.9% (n = 350,000); Potency, µM (series often up to 46.1 µM), actives largely listed as activators; AID 624296, 2012; further: nearly all actives have a fitted effect of over 50% in size
ELG1 repair inh = qHTS screen for small molecules that inhibit ELG1-dependent DNA repair in human embryonic kidney (HEK293T) cells expressing luciferase-tagged ELG1; AID 504467, 2011; Potency, µM (titrated, usually from 46.1 µM), usual class: inhibitors; HEK293T ELG1-luciferase reporter, luminescence, 16 h; DNA damage induced by 5-fluorouridine; actives 2.3% (n = 330,000); further: nearly all actives have a fitted effect of over 55% in size
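Luminescence from the luciferase reporter, measured 30 min after ONE-Glo reagent at room temperature, was the read-out. Beforehand, 2,000 cells per well were exposed for 16 hr at 37 °C to 5-fluorouridine together with compound or vehicle.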
SW480 rerep = A quantitative high throughput screen for small molecules that induce DNA re-replication in SW480 colon adenocarcinoma cells. Potency, µM (doses to about 46.1 µM), most hits filed as activators. SW480 DNA re-replication, Hoechst DNA content imaging, 48 h. actives 1.8% (n = 340,000); further: nearly all actives have a fitted effect of over 55% in size
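Treated cells incubate 48 hr (37 C, 5% CO2), are stained 40 min with Hoechst, and nuclear fluorescence is enumerated; a rise in nuclei with high DNA signal marks re-replication.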
Hits are given with their value; n = inactive; u = inconclusive; x = no result shown; [ ] = dose if it differs, or a comment. The call rests on the fitted dose curve; in most records, active means well fitted curve in the direction sought with a large enough effect; inconclusive means small, poorly fitted or top-dose-only effect, or another doubt; inactive means no such curve, though single readings can be large; an effect the other way counts as inactive or inconclusive.

SMILES	KB-3-1 tox	KB-V1 cytotox	MCF10A rereplic	ELG1 repair inh	SW480 rerep
CCOC(=O)[C@]12CCCC=C1N(Cc1cccc3ccccc13)C(=O)[C@H](CC(=O)N1CCSCC1)C2	n	18µM	x	x	x
COc1ccc(Cl)cc1NC(=S)N1CCN(c2ccccn2)CC1	n	n	u	n	n
CCSc1nnc(NC(=O)CSc2sc3c(O)cc(=O)[nH]c3c2C#N)s1	n	n	n	n	n
CC(=O)n1c(Cl)c(NC(=O)CCl)c2ccccc21	u	n	u	26µM	u
O=C(c1noc2c1CCCC2)N1CCC(CO)(Cc2ccccc2Cl)CC1	n	n	u	21µM	n
COc1ccc(C(=O)NCC(c2ccco2)N2CCc3ccccc32)cc1 (centres undefined)	5.8µM	7.3µM	5.8µM	n	u
Cc1cccc(C2N(c3nccs3)C(=O)C3CCCN32)c1 (centres undefined)	n	n	n	n	n
COc1cc(CNn2nnnc2N)cc(Br)c1OCC(=O)NC(C)(C)C	n	n	n[0.0737 µM]	n	n
COc1ccc(C(=O)C2CCCN(C(=O)c3noc4c3CCCC4)C2)cc1F (centres undefined)	n	n	n	u	n[1.84 µM]
CCOc1ccccc1/C=C(\C(=O)O)c1ccc(S(=O)(=O)N2CCCCC2)s1	n	n	n	n	n
CCCCC(=O)N1CCCC(c2nc(-c3cccc(OC)c3)no2)C1 (centres undefined)	n	n	n	u	n
Cc1ccc(C)c2[nH]c(=O)c(CN(CC3CCCO3)S(=O)(=O)c3ccc4c(c3)OCCO4)cc12 (centres undefined)	n	n	n	n	n
COc1ccccc1N1CCN(c2nc(C)nc3c2oc2ccccc23)CC1	1.41µM	1.12µM	u	u	u
O=C1CCC/C(=N\NC(=O)c2ccc(COc3ccccc3-c3ccccc3)cc2)C1	n	n	9.2µM	n	n
CC(=O)Nc1ccc(/C(C)=N/Nc2nc(Nc3cccc4ccccc34)nc(N3CCOCC3)n2)cc1	u	u	u	7.3µM	u
O=C(CSc1ccccc1C(=O)NCc1ccccc1)NC12CC3CC(CC(C3)C1)C2	u	5.8µM	u	u	u
O=C(c1ccc(N2CCN(C(=O)c3ccccc3Br)CC2)cc1)c1cccc(F)c1	u	5.8µM	u	u	n
Oc1ccc(Cl)cc1-c1cc(-c2ccccc2Cl)[nH]n1	u	u	n[0.0737 µM]	n	u
Cc1nc(NCC2CCCO2)[nH]c(=O)c1CCC(C)C (centres undefined)	n	n	u	n	u
Nc1[nH]c(=O)[nH]c(=O)c1N=Nc1ccccc1Cl	n	u	23µM	n	n
Cc1ccc(Cl)cc1N1CCN(C(=O)C(=O)N2CCCCC2)CC1	n	n	n	u	n
CC(C)(C)c1ccc(OCC(=O)Nc2ccc(C(=O)OC3CCCCC3)cc2)cc1	n	n	x	x	x
CCOC(=O)/C(C#N)=C/c1ccc(OCC(=O)Nc2ccc(OC)cc2)c(OC)c1	n	n	n	n	n
CCOC(=O)c1cnc(SC)nc1Nc1cccc2ccccc12	n	12µM	u	n	n
Cc1ccc(N=C2NC(=O)/C(=C/c3cccs3)S2)cc1C	n	u	16µM	n	n
SMILES	KB-3-1 tox	KB-V1 cytotox	MCF10A rereplic	ELG1 repair inh	SW480 rerep
Cc1ccc(CNC(=O)c2ccc(Cn3c(=O)c4ccccc4n(CC(=O)Nc4c(C)cc(C)cc4C)c3=O)cc2)cc1	n	n	x	x	x
COc1cc(CNn2nnnc2N)cc(Br)c1OCc1c(Cl)cccc1Cl	u	20.6µM	n	u	n
CC1CCCN(c2nc3ccsc3c(=O)s2)C1 (centres undefined)	u	16µM	18µM	u	n
COc1ccc(N=C2SC(CC(=O)Nc3ccccc3)C(=O)N2Cc2ccco2)cc1 (centres undefined)	n	n	n	u	n
N#Cc1c(NC(=O)c2ccccc2)sc2c1CCC2	16µM	4.6µM	u	u	10µM
CC(C(=O)NCC(=O)Nc1ccc(F)c(F)c1F)N1CCN(Cc2ccc(C#N)cc2)CC1 (centres undefined)	n	13µM	n	n	n
Nc1nc(Cl)cc(N2CCC(c3cc(-c4ccc(Cl)cc4Cl)n[nH]3)CC2)n1	u	23.1µM	u	n	u
Cc1cc(C)nc(SCC(=O)Nc2sc3c(c2C#N)CCC(C)C3)n1 (centres undefined)	n	u	n	x	n
CCn1c(COc2ccccc2C)nnc1SCC(=O)OC	n	n	n	n	n
COc1cc(C(=S)N2CCOCC2)ccc1OC(=O)c1ccccc1C	n	n	n	u	18µM
O=C(NC1CC1)C1CCCN(C(=O)Nc2ccc(F)cc2)C1 (centres undefined)	n	n	n	n	n
Cc1nn(-c2ccccc2)c(C)c1C(=O)OCC(=O)Nc1ccccc1	n	10.3µM	n	u	n
O=C1CCCN2N=C(SCC(=O)Nc3ccc([N+](=O)[O-])cc3)SC2=N1	n	n	5.2µM	n	2.9µM
Cc1ccc(NC(=O)c2nc[nH]c2C(=O)NCCCCCNC(=O)OC(C)(C)C)cc1	u	u	u	23µM	n
O=S(=O)([N-]c1nc2ccccc2nc1-n1cc[n+](Cc2ccccc2)c1)c1ccccc1	n	n	6.51µM	u	u
Cn1c(CCNC(=O)c2ccco2)nc2cc(NC(=O)c3ccco3)ccc21	n	n	n	u	n
O=C(c1ccc(S(=O)(=O)N2CCOCC2)cc1)N1CCN(c2ccc(F)cc2)CC1	n	n	n	n	n
O=C(CCSc1ccccc1)NCCSCc1ccccc1	n	n	n	n	n
COc1cccc(C2C3=C(Nc4[nH]n(-c5ccccc5)c(=O)c42)c2ccccc2C3=O)c1 (centres undefined)	x	x	x	n	x
CC(=O)Nc1ccc(/C=C2\Sc3ccccc3C2=O)cc1	n	n	n	n	n[9.22 µM]
Cc1ccc(C(=O)N/N=C/c2cccc(OC(=O)/C=C/c3ccco3)c2)cn1	n	n	n	n	n
Cc1ccc(C(=O)OCC(=O)NNC(=O)c2cccs2)c(O)c1	n	n	n	n	18µM
CN1c2ccccc2N(C)C1c1ccc2c(c1)OCO2	5.8µM	n	n	n	n
CC[n+]1c(C=C2C=C(C)OC(C)=C2)sc2ccccc21	u	u	u	u	18µM
COC(=O)c1nn(-c2ccc(OC)cc2)c(=O)cc1NN	n	u	n	n	n
O=C1C(C2=NC(c3ccccn3)C3C(=O)N(c4ccc(OC(F)(F)F)cc4)C(=O)C23)=C(O)c2ccccc21 (centres undefined)	4.61µM	n	u	u	n
CC(=O)c1ccc(OCC(O)CN2CCCC(C)C2)cc1 (centres undefined)	n	n	n	n	n
N#Cc1cnc2c(-c3ccccc3)c(-c3ccccc3)nn2c1N	n	n	n	n	n
O=C(CCn1c(=O)c2ccccc2n(CC(=O)N2CCN(c3ccccc3)CC2)c1=O)NCc1ccco1	n	n	n	n	n
CC(=O)Nc1ccc(SC(C)C(=O)NC(N)=O)cc1 (centres undefined)	n	n	n	n	n
